Measured values reported in PubChem BioAssay (NCI).
About 79,000 compounds went through this panel and 15% of them were active in at least one assay; those are over-represented in the sample as a whole. Activity calls are given as the source filed them. No stated cut-off is given here; in the data, active means growth inhibition above about 70%; inactive means the rest.

Experiments:
[1] = NCI Yeast Anticancer Drug Screen. Data for the wt1 strain (AID 149);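 further: 0% = growth of vehicle-treated wt1 cultures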; settings: S. cerevisiae wt1 strain (SPY 50644) growth inhibition, hits give high values
Method in brief: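 Each compound is tested on wt1 yeast and the loss of growth versus vehicle gives the inhibition value.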

[2] = NCI Yeast Anticancer Drug Screen. Data for the rad50EPP+ strain (AID 151);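 further: 0% = growth of vehicle-treated control cultures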; settings: S. cerevisiae rad50 mutant strain, hits give high values
Method in brief: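 Read-out is yeast growth inhibition relative to vehicle; cells used were the rad50EPP+ strain.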

[3] = NCI Yeast Anticancer Drug Screen. Data for the mgt1 strain (AID 153); settings: S. cerevisiae mgt1 mutant growth inhibition, hits give high values
Method in brief: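 Measured: inhibition of mgt1 yeast growth by compound, normalized to vehicle-treated cultures.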

[4] = NCI Yeast Anticancer Drug Screen. Data for the rad50 strain (AID 155);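 further: 0% = growth of vehicle-only cultures of the same strain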; settings: S. cerevisiae rad50 strain growth inhibition, hits give high values
Method in brief: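 Vehicle-treated cultures provide the reference for the growth inhibition reported for compound-exposed, repair-deficient yeast.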

[5] = NCI Yeast Anticancer Drug Screen. Data for the mec2-1 strain (AID 157); settings: S. cerevisiae mec2-1 strain, hits give high values
Method in brief: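 Using mec2-1 yeast: add compound, measure growth, express inhibition versus vehicle-treated cultures.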

[6] = NCI Yeast Anticancer Drug Screen. Data for the rad14 strain (AID 159);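 further: 0% = growth of vehicle-treated control cultures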; settings: S. cerevisiae rad14 strain growth inhibition, hits give high values
Method in brief: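 Inhibition of growth is reported for a repair-deficient yeast mutant following compound treatment, calculated relative to cultures that received vehicle.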

[7] = NCI Yeast Anticancer Drug Screen. Data for the sgs1 mgt1 strain (AID 161);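 further: 0% = growth of cultures given vehicle only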; settings: S. cerevisiae sgs1 mgt1 strain, hits give high values
Method in brief: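 This yeast growth screen uses a strain with defined DNA-repair lesions; compound-treated growth is compared with vehicle-treated growth.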

[8] = NCI Yeast Anticancer Drug Screen. Data for the CLN2oe strain (AID 163);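 further: 0% = growth of vehicle-only control cultures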; settings: S. cerevisiae CLN2oe strain, hits give high values
Method in brief: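 Whole-cell yeast growth assay. A strain engineered for altered cell-cycle control received compound, and inhibition relative to vehicle-treated cultures was recorded.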

[9] = NCI Yeast Anticancer Drug Screen. Data for the cln2 rad14 strain (AID 165);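 further: 0% = growth equal to vehicle treated cultures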; settings: S. cerevisiae cln2 rad14 strain, hits give high values
Method in brief: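 Yeast strain cln2 rad14, bearing defects in cell cycle control and DNA repair, serves as the test system; values reflect growth inhibition compared with vehicle.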

[10] = NCI Yeast Anticancer Drug Screen. Data for the bub3 strain (AID 167); settings: S. cerevisiae bub3 mutant strain, hits give high values
Method in brief: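 Mutant yeast screening strain plus compound; vehicle-treated cultures serve as the 0% inhibition reference.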

[11] = NCI Yeast Anticancer Drug Screen. Data for the wt2 strain (AID 169); settings: S. cerevisiae wt2 strain growth inhibition, hits give high values
Method in brief: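 Treated yeast vs. vehicle-treated yeast: growth inhibition determined.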

[12] = NCI Yeast Anticancer Drug Screen. Data for the mlh1 strain (AID 171);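 further: 0% = growth of vehicle-treated control cultures of the same strain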; settings: S. cerevisiae mlh1 strain growth inhibition, hits give high values
Method in brief: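 A yeast strain with a defined genetic lesion serves as the test organism. Cultures receive compound or vehicle, and growth is measured.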

[13] = NCI Yeast Anticancer Drug Screen. Data for the mlh1 rad18 strain (AID 175); settings: S. cerevisiae mlh1 rad18 strain growth inhibition, hits give high values
Method in brief: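 Steps: expose repair-defective yeast to compound; measure growth; express inhibition against vehicle-treated controls.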

[14] = NCI Yeast Anticancer Drug Screen. Data for the sgs1 strain (AID 173);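 further: 0% = growth of vehicle-only control cultures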; settings: S. cerevisiae sgs1 mutant, hits give high values
Method in brief: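 A genetically defined yeast mutant is incubated with the test compound, and its growth is compared to that of the same strain given vehicle.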

[15] = NCI Yeast Anticancer Drug Screen. Data for the rad18 strain (AID 177); settings: S. cerevisiae rad18 mutant growth inhibition, hits give high values
Method in brief: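 Measured value is growth inhibition of a yeast strain bearing a DNA repair alteration, referenced to vehicle-treated cells.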

[16] = at 5.0 µM (retest, dose inferred, filed as 0.5)
[17] = at 50.0 µM (retest, dose inferred, filed as 5.0)

Measured: growth inhibition

COc1ccc(/C=C2\S/C(=N/Nc3nc(-c4ccccc4)cs3)NC2=O)cc1OC
inactive: [1]; at 1.2 µM 50% | [2]; at 1.2 µM 29% | [2]; at 3.7 µM 63% | [4]; at 1.2 µM 59% | [4]; [16] -4% | [5]; [16] -8% | [6]; at 1.2 µM 20% | [6]; at 3.7 µM 45% | [7]; [16] -4% | [8]; at 1.2 µM 44% | [9]; [16] 11% | [11]; at 1.2 µM 22% | [12]; at 1.2 µM 13% | [13]; [16] 12%
active: [1]; at 3.7 µM 90% | [1]; at 11.0 µM 97% | [1]; at 33.0 µM 96% | [1]; at 100.0 µM 95% | [2]; at 11.0 µM 93% | [2]; at 33.0 µM 97% | [2]; at 100.0 µM 97% | [3]; at 1.2 µM 92% | [3]; at 3.7 µM 97% | [3]; at 11.0 µM 98% | [3]; at 33.0 µM 97% | [3]; at 100.0 µM 93% | [4]; at 3.7 µM 87% | [4]; at 11.0 µM 96% | [4]; at 33.0 µM 97% | [4]; [17] 93% | [4]; at 50.0 µM 95.2% | [4]; at 100.0 µM 93% | [5]; at 1.2 µM 82% | [5]; at 3.7 µM 88% | [5]; at 11.0 µM 96% | [5]; at 33.0 µM 97% | [5]; [17] 87% | [5]; at 50.0 µM 95.5% | [5]; at 100.0 µM 94% | [6]; at 11.0 µM 84% | [6]; at 33.0 µM 93% | [6]; at 100.0 µM 92% | [7]; [17] 90% | [7]; at 50.0 µM 95.7% | [8]; at 3.7 µM 79% | [8]; at 11.0 µM 96% | [8]; at 33.0 µM 98% | [8]; at 100.0 µM 97% | [9]; [17] 95% | [9]; at 50.0 µM 91% | [10]; at 1.2 µM 82% | [10]; at 3.7 µM 93% | [10]; [16] 94% | [10]; at 11.0 µM 97% | [10]; at 33.0 µM 97% | [10]; [17] 98% | [10]; at 50.0 µM 98.3% | [10]; at 100.0 µM 97% | [11]; at 3.7 µM 79% | [11]; at 11.0 µM 97% | [11]; at 33.0 µM 95% | [11]; at 100.0 µM 96% | [12]; at 3.7 µM 75% | [12]; at 11.0 µM 96% | [12]; at 33.0 µM 94% | [12]; at 100.0 µM 88% | [13]; [17] 97% | [13]; at 50.0 µM 98.5%

CC(=O)CC[N+](C)(C)C
inactive: [1]; at 1.2 µM 0% | [1]; at 3.7 µM 11% | [1]; at 11.0 µM 2% | [1]; at 33.0 µM -5% | [1]; at 100.0 µM 2% | [2]; at 1.2 µM -7% | [2]; at 3.7 µM 4% | [2]; at 11.0 µM -4% | [2]; at 33.0 µM -15% | [2]; at 100.0 µM 7% | [3]; at 1.2 µM -29% | [3]; at 3.7 µM -21% | [3]; at 11.0 µM -17% | [3]; at 33.0 µM -21% | [3]; at 100.0 µM -2% | [4]; at 1.2 µM -14% | [4]; at 3.7 µM -9% | [4]; [16] 31% | [4]; at 11.0 µM -4% | [4]; at 33.0 µM -14% | [4]; at 50.0 µM 0.7% | [4]; at 100.0 µM -13% | [5]; at 1.2 µM 4% | [5]; at 3.7 µM -3% | [5]; [16] 22% | [5]; at 11.0 µM -1% | [5]; at 33.0 µM -7% | [5]; [17] 59% | [5]; at 50.0 µM -22.7% | [5]; at 100.0 µM 4% | [6]; at 1.2 µM 5% | [6]; at 3.7 µM 6% | [6]; at 11.0 µM -5% | [6]; at 33.0 µM 0% | [6]; at 100.0 µM -2% | [7]; [16] 13% | [7]; [17] 51% | [7]; at 50.0 µM -30.9% | [8]; at 1.2 µM 17% | [8]; at 3.7 µM 28% | [8]; at 11.0 µM 31% | [8]; at 33.0 µM 31% | [8]; at 100.0 µM 36% | [9]; [16] 25% | [9]; [17] 30% | [9]; at 50.0 µM -41.7% | [10]; at 1.2 µM 12% | [10]; at 3.7 µM 16% | [10]; [16] 20% | [10]; at 11.0 µM 16% | [10]; at 33.0 µM 13% | [10]; [17] 14% | [10]; at 50.0 µM -24.3% | [10]; at 100.0 µM 27% | [11]; at 1.2 µM -22% | [11]; at 3.7 µM -1% | [11]; at 11.0 µM -25% | [11]; at 33.0 µM -31% | [11]; at 100.0 µM -30% | [12]; at 1.2 µM -13% | [12]; at 3.7 µM -6% | [12]; at 11.0 µM -11% | [12]; at 33.0 µM -9% | [12]; at 100.0 µM -22% | [14]; at 1.2 µM -8% | [14]; at 3.7 µM -12% | [14]; at 11.0 µM 3% | [14]; at 33.0 µM 3% | [14]; at 100.0 µM 23% | [13]; [16] 26% | [13]; at 50.0 µM 41.9% | [15]; at 1.2 µM -20% | [15]; at 3.7 µM -11% | [15]; at 11.0 µM 14% | [15]; at 33.0 µM -2% | [15]; at 100.0 µM -10%
active: [4]; [17] 100% | [13]; [17] 80%

CCOc1ccccc1N1C(=O)CC(Sc2ccccc2N)C1=O (centres undefined)
inactive: [1]; at 1.2 µM 12% | [1]; at 3.7 µM 17% | [1]; at 11.0 µM 10% | [1]; at 33.0 µM 15% | [1]; at 100.0 µM 9% | [2]; at 1.2 µM 19% | [2]; at 3.7 µM 8% | [2]; at 11.0 µM 8% | [2]; at 33.0 µM 16% | [2]; at 100.0 µM 25% | [3]; at 1.2 µM 3% | [3]; at 3.7 µM -10% | [3]; at 11.0 µM -13% | [3]; at 33.0 µM -5% | [3]; at 100.0 µM 1% | [4]; at 1.2 µM 13% | [4]; at 3.7 µM 2% | [4]; [16] 39% | [4]; at 11.0 µM 17% | [4]; at 33.0 µM 10% | [4]; at 50.0 µM 0.8% | [4]; at 100.0 µM -20% | [5]; at 1.2 µM 2% | [5]; at 3.7 µM 10% | [5]; [16] 57% | [5]; at 11.0 µM -9% | [5]; at 33.0 µM 0% | [5]; at 50.0 µM -12.4% | [5]; at 100.0 µM -19% | [6]; at 1.2 µM -23% | [6]; at 3.7 µM -23% | [6]; at 11.0 µM -41% | [6]; at 33.0 µM -48% | [6]; at 100.0 µM -55% | [7]; [16] -5% | [7]; [17] 24% | [7]; at 50.0 µM 14.4% | [8]; at 1.2 µM 10% | [8]; at 3.7 µM 6% | [8]; at 11.0 µM 1% | [8]; at 33.0 µM -15% | [8]; at 100.0 µM -19% | [9]; [16] 39% | [9]; [17] 1% | [9]; at 50.0 µM -13.9% | [10]; at 1.2 µM -4% | [10]; at 3.7 µM 1% | [10]; [16] 30% | [10]; at 11.0 µM -10% | [10]; at 33.0 µM -23% | [10]; [17] 38% | [10]; at 50.0 µM 11.4% | [10]; at 100.0 µM -38% | [11]; at 1.2 µM -2% | [11]; at 3.7 µM -7% | [11]; at 11.0 µM -8% | [11]; at 33.0 µM -7% | [11]; at 100.0 µM -13% | [12]; at 1.2 µM -10% | [12]; at 3.7 µM -18% | [12]; at 11.0 µM -33% | [12]; at 33.0 µM -18% | [12]; at 100.0 µM -24% | [14]; at 1.2 µM 16% | [14]; at 3.7 µM 5% | [14]; at 11.0 µM 6% | [14]; at 33.0 µM 14% | [14]; at 100.0 µM -1% | [13]; [16] 37% | [13]; at 50.0 µM 16.5% | [15]; at 1.2 µM 1% | [15]; at 3.7 µM -12% | [15]; at 11.0 µM -22% | [15]; at 33.0 µM -13% | [15]; at 100.0 µM -24%
active: [4]; [17] 75% | [5]; [17] 85% | [13]; [17] 70%
